High-throughput results deposited in PubChem BioAssay by Sanford-Burnham Center for Chemical Genomics.
CYP2C19 act: activators of human cytochrome P450 2C19 | recombinant CYP2C19, luciferin-H EGE luminescence; hits give high values; 0 = fully inhibited enzyme, 1 = untreated enzyme | activation factor at 5 µM | AID 1025 | P33261 | 96,000 tested, under 10 active;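 active means activation factor of at least 2 at 5 µM in the primary screen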;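 further: 0 = wells with 2.5 mM tranylcypromine and 1 = vehicle-only wells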
CYP2C9 inh: inhibitors of human CYP2C9; P11712; CYP2C9 Supersomes, luciferin-H conversion, luminescence; inhibition, % at 5 µM; 96,000 compounds, 20% hits; AID 777;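 active means blocking of liver enzyme CYP2C9 beyond about 50% at 5 µM, limit read from the data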
Target sequence (P11712 whole entry, looked up): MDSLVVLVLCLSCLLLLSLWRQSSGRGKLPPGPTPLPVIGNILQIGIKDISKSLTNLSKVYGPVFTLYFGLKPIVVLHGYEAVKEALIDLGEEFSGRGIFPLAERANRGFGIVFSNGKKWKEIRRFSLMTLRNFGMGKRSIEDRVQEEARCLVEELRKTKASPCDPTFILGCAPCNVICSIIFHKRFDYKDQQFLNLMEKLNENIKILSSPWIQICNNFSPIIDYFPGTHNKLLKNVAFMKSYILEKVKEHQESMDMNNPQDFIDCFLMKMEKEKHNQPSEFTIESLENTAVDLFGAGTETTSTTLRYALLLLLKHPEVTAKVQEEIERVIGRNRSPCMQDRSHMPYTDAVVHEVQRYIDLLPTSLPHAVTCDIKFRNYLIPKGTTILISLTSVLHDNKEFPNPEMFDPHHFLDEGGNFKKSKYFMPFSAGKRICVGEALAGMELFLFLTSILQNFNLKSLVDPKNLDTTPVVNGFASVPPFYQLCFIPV
CYP2C9 activ: activators of human CYP2C9 | recombinant CYP2C9, luciferin-H conversion, luminescence; hits give high values; factor 1 = untreated enzyme, 0 = blocked | activation factor at 5 µM | 96,000 compounds, 1.4% hits;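 active means activation factor of 2 or more for CYP2C9 at a 5 µM dose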;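 further: 0 = sulfaphenazole-blocked wells and 1 = vehicle-only wells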
CYP2C19 inhib: human CYP2C19 inhibition. P33261. CYP2C19 Supersomes, luciferin-H EGE luminescence, 30 min. inhibition, % at 5 µM. 96,000 compounds, 21% hits. AID 778;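 active means CYP2C19 inhibition above a set limit at 5 µM in the primary screen, cut at about 50% in these data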;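 further: plate controls were negative control wells for no effect and 2.5 mM tranylcypromine positive control for full effect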
Starred values were filed as active, the others as inactive. Shown are actives, neighbours in structure and some others; about 31% of the full set was active somewhere.

O=C(C1CCCN1S(=O)(=O)c1cccc2cccnc12)N1CCn2c1nc1ccccc12 (stereo not given) was read as CYP2C19 act 1, CYP2C9 inh 57.6*, CYP2C9 activ 0.4 and CYP2C19 inhib -0.5.
`Clc1cc2nc3ccccn3c2cc1Cl` gave CYP2C19 act 0.8, CYP2C9 inh -1.0, CYP2C9 activ 1 and CYP2C19 inhib 17.4.
`Cc1cc(C)nc(/N=C(\N)Nc2ccc(C)c([N+](=O)[O-])c2)n1` gave CYP2C19 act 0.8, CYP2C9 inh -3.8, CYP2C9 activ 1 and CYP2C19 inhib 18.7.
For Clc1ccc(-c2noc(CSc3nnc(Cc4cccs4)n3-c3ccccc3)n2)cc1 the results were CYP2C19 act 0.5, CYP2C9 inh 43.6, CYP2C9 activ 0.6 and CYP2C19 inhib 49.6.
`COc1ccc(N2CCN(C(c3ccccc3)c3nnnn3Cc3ccc(F)cc3)CC2)cc1` (stereo not given) gave CYP2C19 act 0.4, CYP2C9 inh 40.0, CYP2C9 activ 0.6 and CYP2C19 inhib 63.8*.
Cc1ccc(CNC(=O)C(Cc2ccccc2)NS(=O)(=O)c2cccs2)cc1 (stereo not given) was read as CYP2C19 act 0.4, CYP2C9 inh 2.2, CYP2C9 activ 1 and CYP2C19 inhib 60.7*.
O=C(NCCN1CCOCC1)c1noc2c1CCc1ccccc1-2 was read as CYP2C19 act 1.1, CYP2C9 inh -56.3, CYP2C9 activ 1.6 and CYP2C19 inhib -11.7.
`CCOC(=O)c1c(C)nc2c(c(SC)nn2-c2ccccc2)c1N` gave CYP2C19 act 0.8, CYP2C9 inh -15.5, CYP2C9 activ 1.2 and CYP2C19 inhib 24.4.
For CC(C)NC(=O)c1ccccc1NC(=O)C1CCCO1 (stereo not given) the results were CYP2C19 act 1, CYP2C9 inh 26.4, CYP2C9 activ 0.7 and CYP2C19 inhib 3.8.
Screening CC(=O)NC(CCS(C)(=O)=O)C(=O)Nc1cccc2ccccc12 (stereo not given) returned CYP2C19 act 0.9, CYP2C9 inh 54.1*, CYP2C9 activ 0.5 and CYP2C19 inhib 6.5.
Screening COc1ccc(C(=O)C(CN2CCCC2)c2ccccc2)cc1 (stereo not given) returned CYP2C19 act 0.8, CYP2C9 inh 17.7, CYP2C9 activ 0.8 and CYP2C19 inhib 16.9.
COc1ccc(S(=O)(=O)NCCC(=O)NC(C)c2ccccc2)cc1 (stereo not given) was read as CYP2C19 act 1, CYP2C9 inh -93.9, CYP2C9 activ 1.9 and CYP2C19 inhib 1.5.
For O=C(c1ccccc1)c1cn[nH]c1-c1ccccc1O the results were CYP2C19 act 0.7, CYP2C9 inh 20.6, CYP2C9 activ 0.8 and CYP2C19 inhib 25.9.
Screening c1ccc(Oc2cccc(OCCn3cncn3)c2)cc1 returned CYP2C19 act 0.1, CYP2C9 inh 68.1*, CYP2C9 activ 0.3 and CYP2C19 inhib 94.8*.
For Cc1cc(NC(=O)c2cc3n(n2)C(C(F)(F)F)CC(c2ccc(Cl)c(Cl)c2)N3)no1 (stereo not given) the results were CYP2C19 act 1.1, CYP2C9 inh 14.8, CYP2C9 activ 0.9 and CYP2C19 inhib -11.2.
COc1ccccc1N1CC(C(=O)Nc2cccc(C(=O)O)c2)CC1=O (stereo not given) was read as CYP2C19 act 1, CYP2C9 inh -14.9, CYP2C9 activ 1.1 and CYP2C19 inhib 0.8.
For O=C(CCCc1c[nH]c2ccccc12)N1CCOCC1 the results were CYP2C19 act 0.3, CYP2C9 inh -28.1, CYP2C9 activ 1.3 and CYP2C19 inhib 66.8*.
FC(F)(F)c1ccc(Sc2nnc(-c3cccs3)n2CC2CCCO2)nc1 (stereo not given) was read as CYP2C19 act 0.1, CYP2C9 inh 51.9*, CYP2C9 activ 0.5 and CYP2C19 inhib 90.8*.
Screening Cc1sc2nc(CN(Cc3cccs3)C(=O)NC3CCCCC3)[nH]c(=O)c2c1C returned CYP2C19 act 0, CYP2C9 inh 96.5*, CYP2C9 activ 0 and CYP2C19 inhib 96.9*.
Cn1c(/C=N/n2cnnc2)nc2ccccc21 was read as CYP2C19 act 1, CYP2C9 inh -16.3, CYP2C9 activ 1.2 and CYP2C19 inhib 1.0.
For Brc1ccccc1-c1nnc2sc(-c3ccc4c(c3)OCCO4)nn12 the results were CYP2C19 act 0.3, CYP2C9 inh 96.5*, CYP2C9 activ 0 and CYP2C19 inhib 74.4*.
Screening CCOC(=O)Cc1c(C)[nH]c(=S)[nH]c1=O returned CYP2C19 act 1.2, CYP2C9 inh -16.9, CYP2C9 activ 1.2 and CYP2C19 inhib -17.4.
Screening O=c1c(-c2nnc(SCc3ccc(Cl)cc3Cl)o2)cccn1Cc1ccccc1 returned CYP2C19 act 0.2, CYP2C9 inh 65.6*, CYP2C9 activ 0.3 and CYP2C19 inhib 75.8*.
`Cc1cc(F)c(F)c(C(=O)N2CCN(C)CC2)c1Cl` gave CYP2C19 act 0.9, CYP2C9 inh -122.7, CYP2C9 activ 2.2* and CYP2C19 inhib 8.8.
Cc1ccc([N+](=O)[O-])cc1N/C=C/C(=O)c1ccco1 was read as CYP2C19 act 0.8, CYP2C9 inh 50.8*, CYP2C9 activ 0.5 and CYP2C19 inhib 17.4.
Screening CC(C)c1ccc(S(=O)(=O)N2CCN(CC(=O)Nc3ccc4c(c3)OCO4)CC2)cc1 returned CYP2C19 act 0.9, CYP2C9 inh 18.7, CYP2C9 activ 0.8 and CYP2C19 inhib 11.8.
`Cc1cc(C)cc(N(CC(=O)N2CCN(c3ccccc3)CC2)S(=O)(=O)c2c(C)noc2C)c1` gave CYP2C19 act 0.7, CYP2C9 inh 24.5, CYP2C9 activ 0.8 and CYP2C19 inhib 30.7.
Screening Cc1noc(/C=C/c2ccco2)c1S(=O)(=O)N1CCC(C(=O)NC(C)c2ccccc2)CC1 (stereo not given) returned CYP2C19 act 0.9, CYP2C9 inh 29.7, CYP2C9 activ 0.7 and CYP2C19 inhib 7.1.
`CCOC(=O)c1sc2ncnc(OC)c2c1C` gave CYP2C19 act 0.6, CYP2C9 inh 31.6, CYP2C9 activ 0.7 and CYP2C19 inhib 41.5.
`CN(Cc1nc2ccccc2n1C)S(=O)(=O)c1ccc(F)cc1` gave CYP2C19 act 0.2, CYP2C9 inh -167.3, CYP2C9 activ 2.7* and CYP2C19 inhib 83.7*.
For N/C(COc1ccccc1)=N\NC(=O)c1cccnc1Oc1ccccc1 the results were CYP2C19 act 0.6, CYP2C9 inh -2.7, CYP2C9 activ 1 and CYP2C19 inhib 37.0.
Screening COc1cccc(NC(=O)CSc2nc3ccccc3cc2Cc2ccccc2)c1 returned CYP2C19 act 0.1, CYP2C9 inh 67.8*, CYP2C9 activ 0.3 and CYP2C19 inhib 93.9*.
Screening COc1ccc(C2SCC(=O)N2CCCN(C)C)cc1 (stereo not given) returned CYP2C19 act 1.2, CYP2C9 inh 2.7, CYP2C9 activ 1 and CYP2C19 inhib -17.9.
`CCc1c(C)nc2ncnn2c1N1CCC(C(=O)N2CCN(c3ccc(F)cc3)CC2)CC1` gave CYP2C19 act 0.4, CYP2C9 inh 5.7, CYP2C9 activ 0.9 and CYP2C19 inhib 60.6*.
For c1ccc(N2CCN(c3cnccn3)CC2)nc1 the results were CYP2C19 act 0.6, CYP2C9 inh -2.8, CYP2C9 activ 1 and CYP2C19 inhib 41.7.
